Bioassay records (PubChem BioAssay)
B2AR arrestin – qHTS assay of beta-arrestin-biased ligands of beta2-adrenergic receptor; Beta-2 adrenergic receptor (Homo sapiens), P07550; AID 492947, 2010; Potency, µM (titrated, usually from 46.1 µM), inactives show at the highest dose activation, usual class: activators; beta-arrestin recruitment to beta2AR, cell-based reporter; 330,000 tested, 0.02% active;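 further: potency means the concentration at half of the fitted maximal effect; 0% = DMSO controls and full agonism = EC100 isoproterenol or metaproterenol; nearly all actives have a fitted effect of over 65% in size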
Target sequence (P07550 whole entry, looked up): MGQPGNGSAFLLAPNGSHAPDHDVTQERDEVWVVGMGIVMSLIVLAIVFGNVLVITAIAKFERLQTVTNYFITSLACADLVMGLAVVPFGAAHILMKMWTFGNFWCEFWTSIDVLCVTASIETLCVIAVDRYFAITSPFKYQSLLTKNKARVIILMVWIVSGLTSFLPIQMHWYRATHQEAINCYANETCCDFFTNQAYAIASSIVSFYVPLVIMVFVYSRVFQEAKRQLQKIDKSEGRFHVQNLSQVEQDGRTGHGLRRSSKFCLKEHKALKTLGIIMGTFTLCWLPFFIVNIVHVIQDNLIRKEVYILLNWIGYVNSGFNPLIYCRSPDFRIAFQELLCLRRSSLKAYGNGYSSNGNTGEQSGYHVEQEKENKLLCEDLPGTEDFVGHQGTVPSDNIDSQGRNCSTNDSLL
Giardia killer – Small Molecules that selectively kill Giardia lamblia: qHTS; Giardia lamblia trophozoite viability; 340,000 tested, 0.15% active; activity change, % at 7.66 µM, hits read low; AID 540267, 2011; in the data active means activity change below about -80%; inconclusive means between about -30% and that limit;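 further: parasites exposed to compound for two days anaerobically before the ATP read; on the % scale 0 is the no-effect control and ±100 the full control effect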
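Giardia trophozoites, 100 cells per well, were exposed to compounds for 48 hrs at 37 deg C under anaerobic conditions; viability was then read as ATP content by bioluminescence after 15-30 min at room temperature.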
Mito fusion yeast – qHTS Assay for Small Molecule Inhibitors of Mitochondrial Division or Activators of Mitochondrial Fusion; S. cerevisiae fusion-defective mutant growth rescue, CellTiterGlo 48 h; Potency, µM (doses to about 46.1 µM), for inactives: at the top dose growth rescue (activation), most hits filed as activators; 320,000 tested, 0.23% active; AID 485298, 2010; further: potency means the concentration at half of the fitted maximal effect; % of control where 0% means no effect; nearly all actives have a fitted effect of over 45% in size
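Growth-rescue viability read-out: after 48 h at the non-permissive 37C in glycerol/ethanol YPEG, yeast mitochondrial fusion mutants are measured by CellTiterGlo luminescence; compounds (23 nl pinned per well) restoring growth score as division inhibitors or fusion activators.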
uPA surface inh – qHTS for Inhibitors of Cell Surface uPA Generation; cell surface uPA generation assay, qHTS; Potency, µM (titrated, usually from 38.3 µM), for inactives: top-dose activity change, negative = inhibition, actives largely listed as inhibitors; 330,000 tested, 0.31% active; AID 540303, 2011; active means well fitted inhibition curve with a large enough effect; inconclusive means small, poorly fitted or top-dose-only effect; inactive means no such curve, though single readings can be large or run the other way; tested in mouse RAW 264.7 cells; further: potency means the concentration at half of the fitted maximal effect; on the % scale 0 is the no-effect control and ±100 the full control effect; nearly all actives have a fitted effect of over 55% in size
p53 reactivation – qHTS assay for re-activators of p53 using a Luc reporter; Potency, µM (doses to about 92.2 µM), for the others: at the highest dose activity change, positive = activation, hits mostly activators; 320,000 tested, 0.063% active; H1299 p53-A138V BP100-luciferase reporter, luminescence, 24 h; further: potency means the concentration at half of the fitted maximal effect; % of control where 0% means no effect; nearly all actives have a fitted effect of over 45% in size
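p53-null H1299 cells stably carrying temperature-sensitive p53-A138V and a BP100-luciferase reporter were pinned with compounds (4-point, 1:5 series) and held 24 hrs at 37 deg C. Luminescence was read 10 min after detection reagent.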
ClpP mod – qHTS Assay for Activators of ClpP | ATP-dependent Clp protease proteolytic subunit (Bacillus subtilis (strain 168)), P80244 | purified B. subtilis ClpP, FRET peptide cleavage, 20 min | Potency, µM (series often up to 57.5 µM), for inactives: at the top dose activity change, negative = active | 340,000 tested, 1.9% active | AID 651965, 2013; active means well fitted falling curve with a large enough effect; inconclusive means small, poorly fitted or top-dose-only effect; inactive means no such curve, though single readings can be large or run the other way; further: potency means the concentration at half of the fitted maximal effect; the source files actives as falling curves though it sought activators and does not explain the sign; nearly all actives have a fitted effect of over 65% in size
Target sequence (P80244 whole entry, looked up): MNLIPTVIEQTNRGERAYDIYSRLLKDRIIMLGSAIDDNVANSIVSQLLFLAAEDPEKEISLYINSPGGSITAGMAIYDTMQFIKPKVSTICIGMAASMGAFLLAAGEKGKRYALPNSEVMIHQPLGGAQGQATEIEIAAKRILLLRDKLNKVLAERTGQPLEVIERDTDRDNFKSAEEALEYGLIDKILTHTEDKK
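Buffer: 100 mM Tris/HCl pH8, 100 mM KCl, 0.05% low protease BSA, 2.5% glycerol, 0.01% Tween-20. ClpP 10 microg/mL final; 20 min RT; delta FRET normalized to ADEP and DMSO controls.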
Starred values were filed as active, the others as inactive; ? = inconclusive; nt = not tested or not shown; ! = not active in a repeat. This is a sample that favours compounds with a hit; in the whole collection about 2.1% have one here. Unless noted, the call rests on the fitted dose curve; in most records, active means well fitted curve in the direction sought with a large enough effect; inconclusive means small, poorly fitted or top-dose-only effect, or another doubt; inactive means no such curve, though single readings can be large; an effect the other way counts as inactive or inconclusive.

SMILES	B2AR arrestin	Giardia killer	Mito fusion yeast	uPA surface inh	p53 reactivation	ClpP mod
COc1ccc(-n2nc(C(=O)NCCc3ccc(OC)c(OC)c3)c3c4ccccc4n(C)c3c2=O)cc1	nt	12	nt	nt	nt	4%
CNC(=O)c1cc2cc(OC)ccc2n1CCN(Cc1ccccc1)Cc1ccccc1	-1%	-11	16%	-2%	3%	22µM*
COc1cccc(C(=O)Nc2nc(-c3nnn(-c4ccccc4C(F)(F)F)c3C)ns2)c1	nt	nt	nt	nt	nt	-1%
CCc1nnc2sc(-c3ccc(NC(=O)c4ccc5c(c4)OCCO5)cc3)nn12	0%	19	-3%	3%	-7%	28µM*
CCOC(=O)Cn1nc(N2CCN(c3ccc(F)cc3)CC2)ccc1=O	nt	nt	nt	nt	nt	1%
Cc1sc2ncnc(Sc3nnnn3-c3ccccc3)c2c1C	-1%	2	0%	?	-22%	32µM*!
Nc1ccc(-c2nnc(-c3ccc(N)cc3)o2)cc1	-1%	-20	6%	-11%	20%	3%
COc1ccc(NC(=O)c2cc3ccccn3n2)cc1	0%	?	2%	4.5µM*	37%	-2%
CCN(CC)CCNC(=O)c1c(C)oc2ncnc(N3CCOCC3)c12	nt	nt	nt	nt	nt	0%
CCCCC(=O)N1CC(=O)Nc2ccc(F)cc2C1c1ccc(F)cc1 (configuration not stated)	-1%	7	-1%	2%	5%	20µM*!
CC1(C)[C@@H](O)CC[C@]2(C)C3C(O)C=C4[C@H]5C[C@@](C)(CO)CC[C@]5(C)CC[C@]4(C)[C@]3(C)CC[C@@H]12 (some centres not stated)	-1%	21	11µM*	2%	6%	-1%
CCOc1ccc2oc(=O)cc(C)c2c1	0%	17	1%	-2%	7%	32µM*
CCCCCCC[C@@H](C/C=C/CCC(=O)N(C)C/C(=C/Cl)C/C(=C\C(=O)N1CC(OC)=CC1=O)OC)OC	?	?	nt	-6%	32µM*	0%
c1ccc(CC2CCN(c3nc4ccccc4n4nnnc34)CC2)cc1	0%	10	5%	12%	?	16µM*
Cc1nc2cccnc2n1C1CCN(S(C)(=O)=O)CC1	nt	nt	nt	nt	nt	-1%
Cc1ccccc1NC(=O)C1CC(=O)N(c2ccccc2F)C1 (configuration not stated)	0%	-14	-9%	5%	-7%	14µM*
N#Cc1cccc(NC(=O)c2cc(C3CCCCN3S(=O)(=O)c3ccccc3)on2)c1 (configuration not stated)	nt	nt	nt	nt	nt	-4%
COc1ccc(NC(=O)CCS(=O)(=O)c2nc(-c3cccs3)cc(C(F)(F)F)n2)cc1	nt	nt	nt	nt	nt	-8%
COc1cc(C(=O)Nc2nc3c(s2)Cc2c(Br)ccc(OC)c2-3)cc(OC)c1OC	nt	nt	nt	nt	nt	-3%
COc1ccc2[nH]c(=O)c(CN(CCN3CCCC3)C(=O)Nc3ccccc3Cl)cc2c1	0%	4	-1%	3%	-12%	32µM*
COc1ccc(C2Nc3ccccc3C(=O)N2Cc2ccco2)cc1COc1ccc(F)cc1 (configuration not stated)	1%	7	15%	-1%	-13%	25µM*
C#CCSc1nnc(-c2sc(-c3ccccc3)nc2C)n1C	0%	-1	-7%	1%	0%	18µM*
Cc1cc(NC(=O)COC(=O)c2n[nH]c3ccccc23)no1	0%	-21	-4%	2%	-2%	11µM*
Cc1ccc2[nH]cc(C(O)c3c[nH]c4ccc(C)cc34)c2c1	nt	nt	nt	nt	nt	-1%
Clc1ccc(/C=N/Nc2ncnc3ccccc23)cc1Cl	?	24	-3%	-3%	?	28µM*
SMILES	B2AR arrestin	Giardia killer	Mito fusion yeast	uPA surface inh	p53 reactivation	ClpP mod
COc1ccccc1CNC(=O)c1ccc2c(c1)CCN2S(=O)(=O)c1ccc(Cl)cc1	nt	nt	nt	nt	nt	2%
COc1ccc(CN(Cc2cc3cc4c(cc3[nH]c2=O)OCO4)C(=O)NC2CCCCC2)cc1	0%	3	3%	2%	-15%	22µM*
Cc1ccc(NC(=O)CSc2nc3c(oc4ccccc43)c(=O)n2Cc2ccco2)cc1	nt	nt	nt	nt	nt	-6%
COc1ccc(Nc2nc(N)c3cc(OC)c(OC)cc3n2)cc1	nt	nt	nt	nt	nt	-18%
Cc1ccc(Nc2nc(N)c3ccccc3n2)cc1C	-1%	-22	-12%	7.1µM*	nt	-6%
COc1ccccc1-c1nnc(-c2ccc(C)cc2)o1	nt	1	nt	-11%	nt	nt
COc1ccccc1CCNC(=O)C(C)Sc1nc(-c2ccccc2)cc(C(F)(F)F)n1 (configuration not stated)	nt	nt	nt	nt	nt	0%
CCOC(=O)c1ccccc1Nc1nc2ccc(C)cc2n2nnnc12	nt	nt	nt	nt	nt	-1%
CCOC(=O)C1=C[C@@H](C2CCCCC2)N(S(=O)(=O)c2ccc([N+](=O)[O-])cc2)[C@H]1c1ccccc1	nt	nt	nt	nt	nt	2%
CC(C)(C)c1ccc(C(=O)NC(=O)COC(=O)c2ccc(Br)o2)cc1	-1%	-27	nt	-7%	1%	32µM*
CCCCCCNC(=O)Cc1c(O)c2ccccc2[nH]c1=O	0%	3	2%	2%	4%	28µM*
COc1ccc(N2CCN(C(=O)CN3C(=O)NC(C)(c4ccc5ccccc5c4)C3=O)CC2)cc1 (configuration not stated)	7%	-16	1%	-8%	-5%	28µM*
CC(C)Oc1cccc(C(=O)Nc2ccc3oc(-c4ccccc4)nc3c2)c1	nt	nt	0%	nt	nt	5%
COc1ccc(NC(=O)CN2C(=O)COc3ccc(S(=O)(=O)Nc4ccccc4)cc32)cc1	nt	nt	nt	nt	nt	-1%
COc1cccc(-c2coc3c(C)c4oc(=O)c(CCC(=O)O)c(C)c4cc23)c1	-1%	-11	19%	0%	-2%	nt
O=C(O)c1cccc(S(=O)(=O)Nc2cc(Cl)ccc2Cl)c1	0%	-15	4%	-17%	-1%	-2%
Fc1cccc(F)c1/C=C/c1ccc2ccccc2n1	-1%	-12	2%	-4%	22µM*	-23%
O=C(C[n+]1ccncc1)c1cccc2ccccc12	nt	nt	nt	nt	nt	1%
CCOc1ccc(NC(=O)c2ccc3c(c2)CCN3S(=O)(=O)CC)cc1	nt	nt	nt	nt	nt	-3%
